Compound activity as filed in PubChem BioAssay.
In the library only some 2.4% were active in any assay of this set; here they are far more common.
D2 antag – HTS Assay for Allosteric Antagonists of the Human D2 Dopamine Receptor: Primary Screen for Antagonists. HEK293 TREx D2 cells, calcium flux, dopamine EC80. inhibition, % at 10 µM. D(2) dopamine receptor (Homo sapiens), P14416. AID 485344, 2010. actives 2% (n = 340,000); in the data active = inhibition above about 30%; inactive = below that, where a call was filed; also: 0% is about no effect
Target sequence (P14416 whole entry, looked up): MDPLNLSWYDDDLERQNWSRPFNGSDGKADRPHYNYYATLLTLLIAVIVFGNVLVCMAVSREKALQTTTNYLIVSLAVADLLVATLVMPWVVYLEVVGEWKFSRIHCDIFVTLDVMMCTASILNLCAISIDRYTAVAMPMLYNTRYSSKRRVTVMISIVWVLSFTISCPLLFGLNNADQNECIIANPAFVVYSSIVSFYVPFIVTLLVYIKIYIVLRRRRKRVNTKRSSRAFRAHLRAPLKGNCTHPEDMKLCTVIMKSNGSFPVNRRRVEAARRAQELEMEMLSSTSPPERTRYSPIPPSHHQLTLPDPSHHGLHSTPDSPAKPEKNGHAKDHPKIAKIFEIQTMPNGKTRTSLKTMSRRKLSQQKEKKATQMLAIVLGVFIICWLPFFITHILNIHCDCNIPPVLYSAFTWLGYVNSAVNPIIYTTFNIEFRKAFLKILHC
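Compounds are added to dye-loaded, induced HEK293 T-REx cells coupled to calcium release via D2; after a 3 min kinetic read an EC80 dopamine stimulus is given and fluorescence is recorded for 3 more min.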
D2 PAM-1 – HTS Assay for Positive Allosteric Modulators of the Human D2 Dopamine Receptor: Primary Screen for Potentiators; HEK293 T-REx D2, calcium flux, EC20 dopamine potentiation; potentiation, % at 10 µM; actives 0.34% (n = 340,000);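 active = potentiation over 3 SD above the plate norm, cut at about 30% in these data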; also: 0% is about no effect
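Calcium flux readout, no-wash dye, 1 read/s. Inducible HEK293 Trex D2 line, overnight 30 C. Compound alone 180 s (agonist flags), then EC20 dopamine, another 180 s to score potentiation.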
D2 ag-1 – Beta-Arrestin HTS for Positive Allosteric Modulators of the Human D2 Dopamine Receptor: Agonists | D(2) dopamine receptor (Homo sapiens), P14416 | DiscoveRx PathHunter D2 beta-arrestin, luminescence, 90 min; 100% = 57 uM dopamine signal | activation, % (no concentration beside the values) | actives 0.084% (n = 360,000) | AID 624465, 2012; in the data active = activation above about 40%; inconclusive = between about 15% and that limit
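Agonist mode: compounds alone added to overnight-plated D2 PathHunter cells for 90 min at 37 C, with 57 uM final dopamine (EC100) defining full response. Beta-arrestin recruitment detected by chemiluminescent reagent, read after 1 h at ambient temperature.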
D2 PAM-2 – Beta-Arrestin HTS for Positive Allosteric Modulators of the Human D2 Dopamine Receptor: Potentiators; D(2) dopamine receptor (Homo sapiens), P14416; potentiation, % (concentration not given with the values); DiscoveRx D2 beta-arrestin cells, luminescence, 90 min; 100% = 57 uM dopamine signal; actives 0.23% (n = 360,000); in the data active = potentiation above about 50%; inconclusive = mostly about 30% to 49%
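D2 cells co-treated with compound plus 50 nM dopamine (EC20) for 90 min at 37 deg C to detect potentiation. Beta-arrestin recruitment was read as enzyme-fragment luminescence after 1 h at ambient temperature. Full response was set by 57 uM dopamine.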
D2 ag-2 – HTS Assay for Allosteric Agonists of the Human D2 Dopamine Receptor: Primary Screen for Agonists; HEK293 T-REx D2 cells, calcium flux agonist mode; D(2) dopamine receptor (Homo sapiens), P14416; AID 485358, 2010; actives 0.53% (n = 340,000); activation, % at 2 µM;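 active = activation over 3 SD above normal in the single-dose calcium agonist read, cut at about 30% in these data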; also: 0% is about no effect
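Tetracycline-induced HEK293 Trex cells with D2 receptor force-coupled to calcium signaling, plated overnight at 30 C and loaded with no-wash calcium dye. Calcium flux read kinetically for 180 s after compound addition; responses flag agonists.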
D3 ag – qHTS of D3 Dopamine Receptor Agonist: D3 Dopamine Receptor B-arrestin Agonist Confirmatory Assay. AID 720506, 2013. DiscoveRx D3 beta-arrestin cells, luminescence, 90 min. Potency, µM (highest dose often 76.9 µM), without a hit: at the top dose activation, most hits filed as activators. shares compounds with D2 ag-2. actives 4% (n = 2,300);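 also: potency is read from the fitted curve at half-maximal effect; 100% = dopamine control response; nearly all actives have a fitted effect of over 70% in size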
D2 ag-3 – qHTS of D3 Dopamine Receptor Agonist: D2 Dopamine Receptor B-arrestin Agonist Counterscreen; DiscoveRx PathHunter D2 beta-arrestin, luminescence, 90 min; response scale: percent relative to full dopamine signal; Potency, µM (series often up to 76.9 µM), inactives show at the top dose activation, hits mostly activators; shares compounds with D2 ag-2; actives 5.9% (n = 2,300); AID 720507, 2013; also: potency is read from the fitted curve at half-maximal effect; % of control where 0% means no effect; nearly all actives have a fitted effect of over 70% in size
* = called active by the depositor; ? = inconclusive; . = no result given. Unless noted, calls follow the shape of the dose curve; as a rule, active = well fitted activation curve with a large enough effect; inconclusive = small, poorly fitted or top-dose-only effect; inactive = flat fitted curve, though single readings scatter.

SMILES	D2 antag	D2 PAM-1	D2 ag-1	D2 PAM-2	D2 ag-2	D3 ag	D2 ag-3
Cc1ncsc1CCOC(=O)c1ccc(N2CCOCC2)c([N+](=O)[O-])c1	28	15	1	-8	2	?	?
CCCC(=O)N1CCc2cc(-c3nc(N)sc3C)ccc21	15	-1	-1	-9	0	.	.
Cc1ccc(C)c(Nc2ncnc3c2cnn3-c2ccc(F)cc2)c1	.	.	.	.	0	.	.
O=C(N/C(=C/c1ccc(F)cc1)C(=O)N1CCOCC1)c1ccccc1	0	3	-8	-7	0	-8%	-3%
CCOC(=O)N1CCC(NC(=O)CCS(=O)(=O)c2ccc3c(c2)CCN3C(=O)CC)CC1	73*	-21	?	4	66*	12%	?
S=C(Nc1ccc(Br)cc1Cl)N1CCN(c2ccccn2)CC1	-6	-13	2	-16	57*	5%	27%
CCc1ccc(CNC(=O)c2cnc3sc(N(CC)CC)nn3c2=O)cc1	.	2	.	.	1	.	.
CCCN1C(=O)/C(=C/c2c(NCCCOC(C)C)nc3c(C)cccn3c2=O)SC1=S	-7	3	-9	-15	5	-12%	-1%
O=C1CC(N2CCN(Cc3ccc4c(c3)OCO4)CC2)C(=O)N1Cc1ccc(N2CCCC2=O)cc1 (stereo not drawn)	21	-16	-3	-17	54*	-9%	12%
COc1ccc(Cn2c(CO)cnc2SCc2cccc(C)c2)cc1	.	-8	.	.	-1	.	.
C=CCn1c(SC(C)C(=O)c2c(N)n(C)c(=O)n(C)c2=O)nnc1-c1ccoc1C (stereo not drawn)	-7	-8	5	6	32*	-27%	5%
Cc1cccc(/C=N/NC(=O)NC2CCCCC2)c1	26	-10	-6	-7	3	-3%	-3%
COc1ccc(-c2ccc(SCC(=O)N3CCCC3)nn2)cc1OC	18	-2	1	6	1	1%	-2%
Cc1onc(-c2ccccc2)c1C(=O)NNC(=S)NC(=O)c1ccc(Br)cc1	36*	-14	-7	-28	46*	1%	-10%
CCc1ccc(CN2CCCC(CCC(=O)N3CCN(c4ccccn4)CC3)C2)o1 (stereo not drawn)	-22	-17	1	-20	25	-15%	-1%
COc1cc(OC)c(NS(=O)(=O)c2cc(-c3cnc(C)o3)ccc2OC)cc1Cl	.	-1	.	.	0	.	.
O=C(c1ccc([N+](=O)[O-])cc1)N1c2ncnn2C2(CCCCC2)[C@@H]2CCCC[C@@H]21	.	-4	.	.	-2	.	.
Cc1ccccc1CN1C(=O)c2ccccc2Sc2ccc(C(=O)NCCc3ccccc3)cc21	.	-2	.	.	0	.	.
Nc1nonc1-n1nnc(C(=O)N/N=C/c2ccc(F)cc2)c1-c1ccc2c(c1)OCO2	.	.	-5	-3	.	3%	-3%
CC(C)Oc1ccc(CNC(=O)CCn2c(=O)c3cccn3c3ccc(F)cc32)cc1	.	-14	.	.	0	.	.
Cc1cccc(C)c1NC(=O)Cn1nnc(S(=O)(=O)c2ccccc2)c1N	.	-21	.	.	0	.	.
COc1ccc(Oc2cc(C)c3ccccc3n2)cc1	45*	-19	?	?	44*	?	?
CCOC(=O)Cc1ccc(NC(=O)N2CCOc3ccc(C)cc32)cc1	.	10	.	.	1	.	.
CC(=O)Nc1ccc(S(=O)(=O)N2CCC3(CC2)CC(=O)c2ccccc2O3)cc1	-29	11	0	-9	-1	.	.
Cc1c(CNCc2ccc(OC(C)C)cc2)c(C(=O)O)c(C)n1Cc1ccc(Cl)cc1	.	9	.	.	0	.	.
SMILES	D2 antag	D2 PAM-1	D2 ag-1	D2 PAM-2	D2 ag-2	D3 ag	D2 ag-3
Cc1ncoc1C(=O)N1CCCC(C(=O)c2ccc(-c3ccccc3)cc2)C1 (stereo not drawn)	52*	-6	0	-7	-1	.	.
CC1=C(C(=O)Nc2ccccc2)C(c2ccc(C(=O)O)cc2)n2nc(SCC(=O)c3ccc(C)cc3)nc2N1 (stereo not drawn)	.	12	.	.	.	.	.
COc1cccc(OC)c1OCCCCN1CCCC1	3	-11	0	-31	0	.	.
CC(C)(C)OC(=O)NCCCCCNC(=O)c1[nH]cnc1C(=O)Nc1ccc(Cl)cc1	-5	-2	-1	-2	-1	.	.
CCn1c2ccc(C)cc2c2n[nH]c(=S)nc21	-5	4	-6	-26	-2	7%	-8%
O=C(c1ccco1)N1CCN(C(=O)c2cc3cc([N+](=O)[O-])ccc3oc2=O)CC1	-13	6	1	-3	1	.	.
O=S(=O)(c1ccc(OCC(O)CN2CCC(Cc3ccccc3)CC2)cc1)N1CCOCC1 (stereo not drawn)	27	-23	7	-16	63*	-4%	20%
CCCn1cc(S(=O)(=O)c2cccc(Cl)c2)c(=O)c2cc(F)c(N3CCCC3)cc21	.	-6	.	.	-2	.	.
CC(OC(=O)COc1ccc(C#N)cc1)C(=O)c1ccccc1 (stereo not drawn)	32*	3	3	1	0	-2%	-4%
CC(=O)N1N=C(c2ccc(C)cc2)OC1c1ccc(C(C)C)cc1 (stereo not drawn)	-2	3	4	-9	0	.	.
